F508del corr = CFTR F508del correction in bronchial cells. CFBE cells, YFP halide quenching; stimulated with forskolin plus potentiator P3; % fluorescence drop versus neutral controls. actives 0.36% (n = 350,000). activity (quench increase), % at 7.58 µM. AID 720511;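 active means mean added fluorescence quench of at least 8% versus neutral control, with both replicates also reaching 8%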;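 further: cells transiently co-express mutant CFTR-F508del with the halide-sensitive YFP; corrector assay measuring rescue of mutant channel to the surface after 24 h compound exposure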
PvdQ inh = blocks Pseudomonas aeruginosa PvdQ acylase activity. purified PvdQ acylase, fluorescence plate reader. inhibition, % at 10 µM. actives 0.063% (n = 340,000). AID 488965; in the data active means inhibition above about 30%, passing the limit was not always enough;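 further: 0% = vehicle neutral wells and 100% = reference inhibitor wells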
RAD52 anneal inh = blocks human RAD52 DNA annealing; recombinant RAD52 DNA annealing, FRET fluorescence; actives 0.46% (n = 360,000); AID 651710; inhibition, % at 18.7 µM; P43351;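 active means every replicate showing at least 50% inhibition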
RAD54 branch = blocks human RAD54 Holliday junction branch migration. Q92698. FAM/BHQ fluorescence. inhibition, % at 10.4 µM. actives 0.14% (n = 360,000). AID 602329;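 active means mean normalized replicate activity at least 40 and at least half of replicates scoring 40 or more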;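 further: 0% = median of neutral control wells and 100% = median of positive control wells; inhibitors cause a drop in the FAM fluorescence signal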
Target sequence (Q92698 whole entry, looked up): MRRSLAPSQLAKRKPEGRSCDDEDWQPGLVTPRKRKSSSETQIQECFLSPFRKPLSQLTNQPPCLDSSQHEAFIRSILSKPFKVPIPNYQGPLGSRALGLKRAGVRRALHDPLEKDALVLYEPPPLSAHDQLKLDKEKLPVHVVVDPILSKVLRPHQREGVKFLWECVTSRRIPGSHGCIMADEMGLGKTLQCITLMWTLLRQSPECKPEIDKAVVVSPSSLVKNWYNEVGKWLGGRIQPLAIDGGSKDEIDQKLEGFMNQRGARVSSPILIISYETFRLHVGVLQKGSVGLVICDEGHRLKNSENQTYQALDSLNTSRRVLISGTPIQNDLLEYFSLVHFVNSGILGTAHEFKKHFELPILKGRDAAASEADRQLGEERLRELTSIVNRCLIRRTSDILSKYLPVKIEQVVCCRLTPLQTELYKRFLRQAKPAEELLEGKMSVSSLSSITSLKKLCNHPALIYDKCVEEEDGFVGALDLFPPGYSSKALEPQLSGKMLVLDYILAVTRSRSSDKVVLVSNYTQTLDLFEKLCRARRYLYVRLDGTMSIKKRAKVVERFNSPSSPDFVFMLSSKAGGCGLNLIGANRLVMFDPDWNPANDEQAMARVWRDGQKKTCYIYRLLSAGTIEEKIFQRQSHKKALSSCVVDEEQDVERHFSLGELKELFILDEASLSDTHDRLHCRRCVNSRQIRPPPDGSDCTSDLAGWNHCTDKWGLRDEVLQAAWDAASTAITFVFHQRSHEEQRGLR
dFosB act-1 = mouse delta FosB homodimer activation; purified delta FosB, TAMRA-CDK5 oligo fluorescence polarization; percent of positive-control signal above neutral wells; activation, % at 25 µM; actives 0.99% (n = 340,000);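 active means mean activation above about 17%, with every replicate also reaching it, limit read from the data, passing the limit was not always enough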
Glyco luc inh = N-linked glycosylation inhibition; D54 ERlucT glycosylation luciferase reporter, 24 h; percent of 100 nM tunicamycin response; reporter increase, % at 12.5 µM; actives 0.23% (n = 360,000);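 active means mean luciferase reporter signal, scaled so untreated is 0 and the glycosylation-blocking control 100, at or above a set limit in every replicate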;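 further: luciferase carries N-glycosylation sites so blocking glycosylation raises the light; 0% = median of neutral control wells and 100% = median of 100 nM tunicamycin wells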
dFosB act-2 = delta FosB (mouse) homodimer activation | shares compounds with dFosB act-1 | purified delta FosB, TAMRA-CDK5 oligo fluorescence polarization; normalised: neutral wells 0, positive control 100 | activation, % at 24.9 µM | 2,400 tested, under 10 active | AID 588690;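 active means highest replicate activation at or above 34% and every replicate reaching that threshold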;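 further: higher polarization means more probe DNA bound by delta FosB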
Numbers without * were called inactive; ? = inconclusive; / = no result given; ! = not active in a repeat. In the library only some 1.5% were active in any assay of this set; here they are far more common.

SMILES	F508del corr	PvdQ inh	RAD52 anneal inh	RAD54 branch	dFosB act-1	Glyco luc inh	dFosB act-2
CCN(CC)CCN(C(=O)c1cc2c(ccc3ccccc32)oc1=O)c1nc2cc3c(cc2s1)OCCO3	5	0	42	25	71*	11	0
Cc1cc(C)n2cc(CSc3nc4cc(Cl)ccc4o3)nc2n1	/	-13	/	-7	1	0	/
O=[N+]([O-])c1ccc(OCCOc2ccccc2/C=N/n2cnnc2)cc1	-3	0	-1	/	36*	1	5
COc1ccc(-c2ccc3c(N)c(C(=O)c4ccc(OC)c(OC)c4)sc3n2)cc1	/	-2	/	-1	30*	6	9
CCCNC(=O)Nc1ccc2c(c1)OC[C@@H](C)N(C(=O)C1CC1)C[C@H](C)[C@@H](OC)CN(C)C2=O	1	/	14	-4	/	/	/
CCOc1ccc(NC(=O)Cn2nnc(-c3ccccc3NC(=O)C3CC3)n2)cc1	/	-13	/	3	60*	2	1
Cc1ccc(S(=O)(=O)N2CC[C@@H]3[C@@H](CO)N(C)c4ccc(-c5ccc(C#N)cc5)cc4[C@@H]32)cc1	4	/	-10	5	/	/	/
O=S(=O)(c1ccc(-c2ccccc2)cc1)N1C[C@@H]2N[C@H](C1)C2c1ccc(-c2cncnc2)cc1 (stereo partly specified)	3	/	28	/	/	/	/
CCC1CCCCN1CCCNC(=O)c1ccc(/C=C2/Sc3ccccc3NC2=O)cc1 (stereo unspecified)	4	11	22	33	38*	-9	0
COc1ccc(-c2csc(NC(=O)c3cccc(N4C(=O)CCC4=O)c3)n2)cc1C	-4	-11	-11	-7	-6	2	/
CC/C(=C(\c1ccccc1)c1ccc(OCCN(C)C)cc1)c1ccccc1	5	-5	18	12	24*!	-6	-1
COc1ccc(S(=O)(=O)N2CCN(c3nc(-c4cccnc4)nc4ccccc34)CC2)cc1	1	-8	-61	3	18*	-1	-1
N#Cc1c(N)nc(SCC(=O)NCCc2ccccc2)c(C#N)c1-c1cccs1	/	-17	/	-8	36*	1	0
CCN(CC)CCN(C(=O)c1ccc(C(=O)c2ccccc2)cc1)c1nc2ccc(OC)cc2s1	-1	-2	-1	2	?	-5	/
COc1ccc2c3c([nH]c2c1)[C@@H](CO)N(CC1CCOCC1)CC31CN(CC2CCOCC2)C1	0	/	/	/	/	/	/
Cc1nn(Cc2ccc(Cl)cc2)c(C)c1NC(=O)Cn1nc([N+](=O)[O-])c(Cl)c1C	/	-16	/	-3	20*	0	8
Cc1noc(C)c1NC(=O)Nc1ccc2c(c1)C(=O)N([C@H](C)CO)C[C@@H](C)[C@H](CN(C)S(=O)(=O)c1cccs1)O2	-2	/	11	11	/	/	/
O=C(Cc1csc(Nc2nc(=S)[nH]c3ccccc23)n1)NCCCN1CCN(c2ccccc2F)CC1	0	7	-41	4	20*	3	3
Nc1c(C(=O)Nc2ccccc2Cl)nnn1-c1ccc2c(c1)OCCO2	3	-14	-8	-1	43*	-9	4
O=C(CCCCn1c(=O)c2ccccc2n(CC(=O)Nc2cccc(F)c2)c1=O)NCc1ccco1	/	-15	/	-12	24*	0	-7
CCSC1=C(C#N)C(c2ccc(C)s2)CC(=O)N1 (stereo unspecified)	0	-6	-8	-13	-5	-1	/
C=CCNC(=O)/C(=C/c1cn(-c2ccccc2)nc1-c1cccc([N+](=O)[O-])c1)NC(=O)c1ccccc1	/	4	/	/	19*	-2	5
Cn1nc(C(F)(F)F)c(/C=N/OC(=O)c2ccc(Cl)cc2)c1Cl	/	2	/	-6	-1	0	/
C[C@@H]1CN([C@H](C)CO)C(=O)c2cc(C#C[C@@H](C)O)cnc2O[C@@H]1CN(C)C(=O)c1ccccc1	-2	/	-14	3	/	/	/
O=C(Nc1ccc(NC(=O)c2ccccc2O)cc1)Nc1ccc(F)cc1F	-2	-12	-3	/	32*	-3	7
SMILES	F508del corr	PvdQ inh	RAD52 anneal inh	RAD54 branch	dFosB act-1	Glyco luc inh	dFosB act-2
O=C1CC(C(=O)Nc2ccc(Cl)cc2)S/C(=N\N=C\c2ccco2)N1 (stereo unspecified)	-1	1	-12	-12	45*	0	0
O=C(Nc1cccc(-c2cn3cccnc3n2)c1)c1ccc(Br)o1	/	-30	12	3	19*	3	7
CC(C)NC(=O)N[C@H]1CC[C@@H](CCn2cc(-c3ccccc3)nn2)O[C@@H]1CO	1	/	-3	9	/	/	/
O=C(NC1CCCCC1)C(c1ccc(F)cc1)N(Cc1cccs1)C(=O)CN1C(=O)c2ccccc2S1(=O)=O (stereo unspecified)	/	-7	/	-8	29*	-1	0
O=C(Nc1ccccc1Cc1ccccc1)C1CC(=O)N(c2ccc3c(c2)OCCO3)C1 (stereo unspecified)	/	1	/	6	36*	0	0
O=C(NC1Cc2ccccc2C1)[C@@H]1[C@@H](CO)[C@@H]2Cn3c(ccc(C4=CCCCC4)c3=O)[C@H]1N2CC1CC1	5	/	0	-4	/	/	/
COc1ccc(-c2coc3c(C(=O)NCCN(C)C)cccc23)c(C)c1	-1	/	26	13	/	-2	/
Cc1nc(NC(=O)c2ccccc2)sc1Cc1ccc2c(c1)OCO2	/	5	-11	3	-2	6	/
CC(=O)Nc1ccc(NC(=O)CSc2nc3c([nH]c4ccccc43)c(=O)n2-c2ccccc2F)cc1	-2	-5	3	0	22*	1	1
COc1cc(/C=N\NC(=O)c2ccc(C)nc2)ccc1OC(=O)c1ccco1	/	11	-14	/	-14	3	/
Cc1noc(C)c1S(=O)(=O)N(C)C[C@@H]1OCCCC[C@H](C)Oc2ccc(NC(=O)NC3CCCCC3)cc2C(=O)N([C@H](C)CO)C[C@H]1C	-1	/	-53	-2	/	/	/
CCCC#Cc1ccc2c(c1)O[C@@H](CN(C)Cc1ccncc1)[C@H](C)CN([C@@H](C)CO)S2(=O)=O	-1	/	-48	3	/	/	/
CCN(C[C@H]1[C@H](c2ccccc2)[C@@H](CO)N1S(C)(=O)=O)C(=O)C1CCC1	0	/	/	4	/	/	/
O=c1[nH]c(/C(Cl)=C/c2cc(Cl)ccc2O)nc2cc(Cl)ccc12	-2	-6	-21	-4	31*	-2	-1
NC(=O)C1CCN(c2nc(-c3cccc(N)c3)cs2)CC1	-5	-5	/	4	-5	4	/
Cc1ccc([N+](=O)[O-])cc1S(=O)(=O)Nc1cccc(S(=O)(=O)Nc2ccccc2C(=O)O)c1	2	1	-17	-6	1	1	/
O=c1[nH]cnc2cc(-c3ccc(Br)cc3)sc12	1	-12	-14	4	45*	0	7
COc1ccc(-n2nnc3c(=O)n(CC(=O)Nc4ccc5c(c4)OCCO5)cnc32)cc1OC	2	-6	-16	10	49*	0	1
Cc1ccc(NC(=O)C2CC(=O)n3c(nc4ccccc43)N2)cc1C (stereo unspecified)	1	10	-4	-5	31*	-1	-2

Screening results: PubChem, Broad Institute
